Source: PubChem BioAssay (NCATS)
Records with an inconclusive call do not appear. Calls of active or inactive are those of the source. Calls follow the shape of the dose curve; as a rule, active = well fitted curve in the direction sought with a large enough effect; inconclusive = small, poorly fitted or top-dose-only effect, or another doubt; inactive = no such curve, though single readings can be large; an effect the other way counts as inactive or inconclusive.

Assays:
[1] = qHTS of pediatric cancer cell lines to identify multiple opportunities for drug repurposing: Primary screen for SK-N-SH cells (AID 1347098);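 also: DMSO served as neutral control and bortezomib at 2.3 µM as positive control; nearly all actives have a fitted effect of over 65% in size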
How it was run: (§1)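 Cells (500-1,000/well) rested 5 h, then received compounds for 48 h; metabolically active cells were measured by CellTiter-Glo luminescence. Final concentrations spanned up to 46 µM (MIPE, 11-point) or 0.59 nM-46 µM (NPC, 8-point) in primary screens, 11-point in follow-ups.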

[2] = qHTS of pediatric cancer cell lines to identify multiple opportunities for drug repurposing: Primary screen for NB1643 cells (AID 1347099); also: nearly all actives have a fitted effect of over 50% in size
How it was run: (§2)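 500-1,000 cells/well; 5 h pre-incubation 37 °C/5% CO2; compound pinned; 48 h; CellTiter-Glo, 15 min RT; luminescence. MIPE 11-pt from 0.78 nM, NPC 8-pt from 0.59 nM final. Bortezomib 2.3 µM final as positive control.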

[3] = qHTS of pediatric cancer cell lines to identify multiple opportunities for drug repurposing: Primary screen for LAN-5 cells (AID 1347100)
How it was run: as §1

[4] = qHTS of pediatric cancer cell lines to identify multiple opportunities for drug repurposing: Primary screen for BT-12 cells (AID 1347101); also: nearly all actives have a fitted effect of over 25% in size
How it was run: as §1

[5] = qHTS of pediatric cancer cell lines to identify multiple opportunities for drug repurposing: Primary screen for Rh18 cells (AID 1347102); also: nearly all actives have a fitted effect of over 65% in size
How it was run: as §1

[6] = qHTS of pediatric cancer cell lines to identify multiple opportunities for drug repurposing: Primary screen for OHS-50 cells (AID 1347103); also: nearly all actives have a fitted effect of over 40% in size
How it was run: as §1

[7] = qHTS of pediatric cancer cell lines to identify multiple opportunities for drug repurposing: Primary screen for RD cells (AID 1347104); also: nearly all actives have a fitted effect of over 55% in size
How it was run: as §2

[8] = qHTS of pediatric cancer cell lines to identify multiple opportunities for drug repurposing: Primary screen for MG 63 (6-TG R) cells (AID 1347105); also: nearly all actives have a fitted effect of over 50% in size
How it was run: as §2

[9] = qHTS of pediatric cancer cell lines to identify multiple opportunities for drug repurposing: Primary screen for control Hh wild type fibroblast cells (AID 1347106);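 also: series mostly up to about 46 µM; a drop in luminescence marks cytotoxicity and a rise apparent proliferation; nearly all actives have a fitted effect of over 55% in size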
How it was run: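 Viability after 48 h compound treatment at 37C, 500-1,000 cells/well, read as ATP luminescence with CellTiter-Glo. Primary screens used 11-point (MIPE, 0.78 nM-46 µM) or 8-point (NPC, 0.59 nM-46 µM) final concentrations; follow-up screens used 11-point dilutions.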

[10] = qHTS of pediatric cancer cell lines to identify multiple opportunities for drug repurposing: Primary screen for Rh30 cells (AID 1347107); also: series mostly up to about 46 µM; nearly all actives have a fitted effect of over 75% in size
How it was run: as §1

[11] = qHTS of pediatric cancer cell lines to identify multiple opportunities for drug repurposing: Primary screen for Rh41 cells (AID 1347108);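 also: series mostly up to about 46 µM; luminescence drop marks cytotoxic hits; nearly all actives have a fitted effect of over 70% in size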
How it was run: as §2

Measured: Potency

COc1ccc2nc(SCc3ncc(C)c(OC)c3C)[nH]c2c1
inactive: all assays above

CC(C)C(=O)Nc1cccc(C(F)(F)F)c1
inactive: all assays above

CC(C)NC(=O)c1ccc(C=O)cc1
inactive: all assays above

NCC(=O)O
inactive: all assays above

CN(C)CCN1CCN(c2cccc(Cl)c2)C1=O
inactive: all assays above

COC(=O)CCCCC(CCSS/C(CCO)=C(\C)N(C=O)Cc1cnc(C)nc1N)SC(C)=O (stereo not given)
inactive: all assays above

O=C(O)Cn1cnnn1
inactive: all assays above

COC(=O)c1cc(S(N)(=O)=O)ccc1OC
not listed: [11]
inactive: all other assays above

CCN1CCCC1CN (stereo not given)
not listed: [11]
inactive: all other assays above

CCN(CC)CCN
inactive: all assays above

O=c1[nH]c2ccccc2c(=O)n1CCCl
not listed: [11]
inactive: all other assays above

O=C(O)Cn1c(=O)n(Cc2ccc(Br)cc2F)c(=O)c2ccc(Cl)cc21
not listed: [11]
inactive: all other assays above

CCCCCCCC(=O)[O-].CCCCCCCC(=O)[O-].[Zn+2]
inactive: all assays above

CCN1CCN(C(=O)N[C@@H](C(=O)N[C@@H]2C(=O)N3[C@@H]2SC(C)(C)[C@H]3C(=O)O)c2ccccc2)C(=O)C1=O
inactive: all assays above

Cc1ccc(O)cc1
inactive: all assays above

CN=C(N)NC(=O)Nc1c(C)cccc1C
inactive: all assays above

CC(CCc1ccc2c(c1)OCO2)NN (stereo not given)
inactive: all assays above

CCOC(=O)C(=O)CCCCCCl
inactive: all assays above

CC(C)CCCC(C)NCCC(C)C (stereo not given)
not listed: [11]
inactive: all other assays above

C#Cc1ccc(-c2ccccc2F)cc1
not listed: [11]
inactive: all other assays above

CO/N=C(/C(=O)N[C@@H]1C(=O)N2C(C(=O)OCOC(=O)C(C)(C)C)=C(C)CS[C@H]12)c1csc(N)n1
inactive: all assays above
